In PubChem BioAssay (Tox21):
Where “and” joins values, the source holds several entries; their conditions need not be identical. Identical values can stand only once. Results filed as inconclusive are left out. Some compounds were tested as several samples or in several runs, with calls that do not always agree. Calls of active or inactive are those of the source. Calls come from the whole dose curve; as a rule, active = well fitted inhibition curve with a large enough effect in the repeat runs; inconclusive = weak or mixed curves; inactive = no such curve, though single readings can be large or run the other way.

The molecules below were run against Cytochrome P450 2C9 (Homo sapiens) (UniProt P11712) (assay: Cytochrome P450 Family 2 Subfamily C Member 9 (CYP2C9) small molecule antagonists: luciferase reporter qHTS assay (AID 1671198; note: nearly all actives have a fitted effect of over 50% in size)). Conditions: P450-Glo CYP2C9 enzyme assay, luciferin luminescence; series mostly up to 115 µM; activity change, negative = inhibition: at the top concentration.
Sequence of Cytochrome P450 2C9 (Homo sapiens) (P11712 whole entry, looked up): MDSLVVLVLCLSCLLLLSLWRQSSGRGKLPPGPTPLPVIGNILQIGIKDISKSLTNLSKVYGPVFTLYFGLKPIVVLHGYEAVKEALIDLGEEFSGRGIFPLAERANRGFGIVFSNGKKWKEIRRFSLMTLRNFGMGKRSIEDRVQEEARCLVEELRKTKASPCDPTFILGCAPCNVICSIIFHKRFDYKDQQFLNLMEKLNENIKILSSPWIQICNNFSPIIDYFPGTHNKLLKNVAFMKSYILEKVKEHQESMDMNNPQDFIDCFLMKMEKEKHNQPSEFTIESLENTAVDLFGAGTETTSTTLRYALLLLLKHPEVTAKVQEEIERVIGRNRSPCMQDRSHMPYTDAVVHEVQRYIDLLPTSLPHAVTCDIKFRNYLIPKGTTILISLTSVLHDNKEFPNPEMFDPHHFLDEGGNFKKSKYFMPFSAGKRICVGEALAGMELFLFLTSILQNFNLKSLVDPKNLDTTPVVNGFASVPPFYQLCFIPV
Text: U.S. Tox21 Program National Center for Advancing Translational Sciences [NCATS] U.S. Environmental Protection Agency [EPA] National Institutes of Environmental Health Sciences [NIEHS] National Toxicology Program [NTP] U.S. Food and Drug Administration [FDA] Tox21 Assay Overview: Cytochrome P450 (CYP) enzymes are membrane-bound hemeproteins that play a key role in metabolism of drugs and xenobiotics. Evaluation of the effect of chemicals on CYP isozymes is useful to minimize the adverse drug reactions and toxicities in drug development process. Tox21 chemicals were tested for their effect on CYP enzyme activities by using P450-Glo (TM) screening systems (Promega Corporation, Madison, WI). These systems provide a luminescent method containing proluciferin substrates and are converted to luciferin products by CYP isozymes. The luciferin products formed are detected with a luciferin detection reagent, and the amount of light produced is proportional to CYP activity. P450-Glo (TM) CYP2C9 screening system (Catalog. No. V9790) was used to detect the compounds that interfere in CYP2C9 activity.
Tox21 Assay Protocol Summary: Two ul of enzyme-substrate mix was dispensed into medium binding white/solid 1536-well plates (Greiner Bio-One North America Inc., Monroe, NC) using a BioRaptr Flying Reagent Dispenser (FRD, Beckman Coulter, Brea, CA). […] The assay plates were incubated at room temperature for 10 min. Then 2 ul of NADPH regeneration solution was added to each well of the assay plates using an FRD and incubated at 37C for 1 h. The reaction was stopped by adding 4 ul of detection reagent using an FRD and after 20 min incubation at room temperature the luminescence signal was measured using a ViewLux plate reader (Perkin Elmer, Shelton, CT). Data were expressed as relative luminescence units.
% is set by controls: 0 for no effect and ±100 for the full control effect; potency is the fitted concentration of half-maximal effect.

SMILES | activity change, negative = inhibition | Potency
CCC1(c2ccc(N)cc2)CCC(=O)NC1=O (stereo not given) | -11.5% [at 53 µM] (inactive) | 
CC(C)(C#N)N=NC(C)(C)C#N |  | inactive
CCCCC(C#N)(Cn1cncn1)c1ccc(Cl)cc1 (stereo not given) |  | 28.2 µM (active) and 25.2 µM (active)
CCOP(=O)(OCC)OCC |  | 35 µM (active) and inactive
Oc1ccc(Cl)cc1Cc1ccccc1 |  | 25.2 µM (active) and 12.1 µM (active) and 9.77 µM (active)
CCOS(=O)(=O)OCC |  | 71.1 µM (active) and inactive
CC(C)(O)C#N |  | 42.4 µM (active)
CCC[CH2][Sn]([Cl])([CH2]CCC)[CH2]CCC |  | 14.2 µM (active) and 15.9 µM (active)
Cc1ccc(N=CN(C)C=Nc2ccc(C)cc2C)c(C)c1 |  | inactive
CCC(=O)Nc1ccc(Cl)c(Cl)c1 |  | 64.6 µM (active) and 63.3 µM (active)
CC(C)COC(=O)c1ccccc1C(=O)OCC(C)C |  | 28.3 µM (active) and 11.2 µM (active)
CC(C)(c1ccc(OCC2CO2)cc1)c1ccc(OCC2CO2)cc1 (stereo not given) |  | 64.1 µM (active) and 39.9 µM (active)
c1ccc(C2CO2)cc1 (stereo not given) |  | inactive and 71 µM (active)
Clc1cccc(C(Cl)(Cl)Cl)n1 |  | inactive
CC(C)CON=O |  | inactive
CCN(CC)C(=O)C(C)Oc1cccc2ccccc12 (stereo not given) |  | 11.4 µM (active) and 35.6 µM (active)
O=C(O)c1nn(Cc2ccc(Cl)cc2Cl)c2ccccc12 |  | 70.5 µM (active) and inactive
C[C@]12CCC(=O)C=C1CC[C@@H]1[C@@H]2CC[C@@]2(C)[C@H]1CC[C@]2(C)O |  | 35.9 µM (active)
COP(=S)(OC)Oc1ccc(Sc2ccc(OP(=S)(OC)OC)cc2)cc1 |  | 5.64 µM (active) and 11 µM (active)
COc1ccc(O)c(C(C)(C)C)c1 |  | 25.3 µM (active) and 31.7 µM (active)

SMILES | activity change, negative = inhibition | Potency
CNC(=O)CSP(=S)(OC)OC |  | 36.6 µM (active) and 20 µM (active)
Clc1ccc(C(Cl)(Cl)Cl)cc1 |  | inactive
CC1=C(C(=O)Nc2ccccc2)SCCO1 |  | 11.2 µM (active)
CC1(C)C(C(=O)OC(C#N)c2cccc(Oc3ccccc3)c2)C1(C)C (stereo not given) |  | 11.3 µM (active) and 7.96 µM (active)
O=S(=O)(O)C(F)(F)C(F)(F)C(F)(F)C(F)(F)C(F)(F)C(F)(F)C(F)(F)C(F)(F)F |  | 537 nM (active) and 502 nM (active) and 423 nM (active)
S=c1[nH]c2ccccc2[nH]1 | -11.1% (inactive) | 
ClC(Cl)(Cl)Br | -6.85% [at 23.6 µM] (inactive) | 
COC(=O)Nc1nc2ccccc2[nH]1 |  | inactive and 71 µM (active)
CC(C)(c1ccccc1)c1ccc(O)c(C(C)(C)c2ccccc2)c1 |  | 3.96 µM (active) and 2.83 µM (active)
CC1(C)Cc2cccc(O)c2O1 | -17.1% (inactive) | 
Cc1ccc([N+](=O)[O-])cc1 | -1.74% (inactive) | 
ClCC(Cl)CCl |  | inactive
CCNc1nc(Cl)nc(NC(C)(C)C#N)n1 |  | inactive
CCCCCCCCCCCCCl |  | inactive
O=[N+]([O-])c1ccc(Nc2ccccc2)cc1 |  | 32 µM (active) and 35.6 µM (active)
CNC(=S)S |  | 61.7 µM (active)
CCCCSP(=O)(SCCCC)SCCCC |  | 8.73 µM (active) and 3.17 µM (active)
COP(=O)(NC(C)=O)SC (stereo not given) | -14.4% (inactive) | 
CCCCOCCOC(C)=O | -9.4% (inactive) | 
c1ccc2c(c1)Nc1ccccc1S2 | -11.1% [at 53 µM] (inactive) | 
